Experimental findings from PubChem BioAssay (NCI) are described below.

The structures appear in SMILES notation. The panel holds about 79,000 compounds, 15% with a hit somewhere; the sample as a whole holds those more often. A number with no mark means an inactive call. The source made the active and inactive calls. Cut-off read from the data, not from the text of the source: active = growth inhibition above about 70%; inactive = the rest.

A short description of assay [1]: NCI Yeast Anticancer Drug Screen. Data for the rad50 strain (AID 155).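 Note: 0% = growth of vehicle-only cultures of the same strain.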 Particulars: S. cerevisiae rad50 strain growth inhibition, active compounds read high. Summed up:
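Vehicle-treated cultures provide the reference for the growth inhibition reported for compound-exposed, repair-deficient yeast.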

Assay [2] is described as follows: NCI Yeast Anticancer Drug Screen. Data for the mec2-1 strain (AID 157). The conditions noted are these: S. cerevisiae mec2-1 strain, active compounds read high. Summed up:
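Vehicle-treated cultures served as reference for growth inhibition of compound-exposed mec2-1 yeast.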

A short description of assay [3]: NCI Yeast Anticancer Drug Screen. Data for the sgs1 mgt1 strain (AID 161).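 Note: 0% = growth of cultures given vehicle only.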 The conditions noted are these: S. cerevisiae sgs1 mgt1 strain, active compounds read high. Summed up: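 Genetically altered yeast, compound exposure, growth inhibition relative to vehicle.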
Assay [4] in a line: NCI Yeast Anticancer Drug Screen. Data for the cln2 rad14 strain (AID 165).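 Note: 0% = growth equal to vehicle treated cultures.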 Particulars: S. cerevisiae cln2 rad14 strain, active compounds read high. Summed up: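 Each compound was tested on cln2 rad14 yeast. Inhibition of growth was calculated against vehicle-exposed controls.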
Assay [5] in a line: NCI Yeast Anticancer Drug Screen. Data for the bub3 strain (AID 167). The conditions noted are these: S. cerevisiae bub3 mutant strain, active compounds read high. Summed up: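 Mutant yeast screening strain plus compound; vehicle-treated cultures serve as the 0% inhibition reference.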
Assay [6] in a line: NCI Yeast Anticancer Drug Screen. Data for the mlh1 rad18 strain (AID 175). Particulars: S. cerevisiae mlh1 rad18 strain growth inhibition, active compounds read high. In a few lines: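 Vehicle-treated cultures served as the reference for growth inhibition in a yeast strain carrying DNA damage repair alterations exposed to each compound.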
Setting [7] is: at 5.0 µM (retest, dose inferred, filed as 0.5).
Where [8] appears, read: at 50.0 µM (retest, dose inferred, filed as 5.0).

As for `CCCCCCCCCCCCCCCC(=O)NCC[N+](CC)(CC)Cc1ccc(C[N+](CC)(CC)CCNC(=O)CCCCCCCCCCCCCCC)cc1`, the growth inhibition is 99% (active) in assay [1] (setting [7]); 99% (active) in assay [1] (setting [8]); 99.3% (active) in assay [1] (at 50.0 µM); 99% (active) in assay [2] (setting [7]); 100% (active) in assay [2] (setting [8]); 99.6% (active) in assay [2] (at 50.0 µM). The growth inhibition was 99% (active) in assay [3] (setting [7]); 100% (active) in assay [3] (setting [8]); 99.5% (active) in assay [3] (at 50.0 µM); 99% (active) in assay [4] (setting [7]); 99% (active) in assay [4] (setting [8]); 99.3% (active) in assay [4] (at 50.0 µM). In addition, the growth inhibition in assay [5] (setting [7]) is 98% (active); in assay [5] (setting [8]) it was 99% (active); in assay [5] (at 50.0 µM) it was 99.5% (active); in assay [6] (setting [7]), 97% (active); in assay [6] (setting [8]), 99% (active); in assay [6] (at 50.0 µM), 99.3% (active).
On to `CC(C)COC(=O)C1C2C=CC(CC2)C1C(=O)OCC(C)C` (stereo not given), for which the growth inhibition is -13% in assay [1] (setting [7]); 30% in assay [1] (setting [8]); 30.1% in assay [1] (at 50.0 µM); -4% in assay [2] (setting [7]); 79% (active) in assay [2] (setting [8]); 18% in assay [2] (at 50.0 µM). For the same compound, the growth inhibition in assay [3] (setting [7]) was -1%; in assay [3] (setting [8]) it was 19%; in assay [3] (at 50.0 µM), 29.6%; in assay [4] (setting [7]), -11%; in assay [4] (setting [8]) it was 55%; in assay [4] (at 50.0 µM), 4.6%. Moreover, the growth inhibition in assay [5] (setting [7]) was 0%; in assay [5] (setting [8]), 82% (active); in assay [5] (at 50.0 µM), 40.5%; in assay [6] (setting [7]), -3%; in assay [6] (setting [8]), 86% (active); in assay [6] (at 50.0 µM), 46.5%.
As for `CCCCCCC(O)CCOC(C)=O` (stereo not given), the growth inhibition in assay [1] (setting [7]) was -3%; in assay [1] (setting [8]), -3%; in assay [1] (at 50.0 µM) it was -19.4%; in assay [2] (setting [7]) it was 4%; in assay [2] (setting [8]), 0%; in assay [2] (at 50.0 µM), -13.2%. In addition, the growth inhibition in assay [3] (setting [7]) is 1%; in assay [3] (setting [8]), -3%; in assay [3] (at 50.0 µM), -2.15%; in assay [4] (setting [7]), 2%; in assay [4] (setting [8]), -11%; in assay [4] (at 50.0 µM), -14.8%. In addition, the growth inhibition in assay [5] (setting [7]) is 4%; in assay [5] (setting [8]), 1%; in assay [5] (at 50.0 µM), 33.1%; in assay [6] (setting [7]), -3%; in assay [6] (setting [8]), 4%; in assay [6] (at 50.0 µM) it was -1.6%.
Consider `Cc1cc(Cl)ccc1NC(=O)CC1SC(=NC(=O)c2ccccc2Cl)NC1=O` (stereo not given), for which the growth inhibition in assay [1] (setting [7]) is 98% (active); in assay [1] (setting [8]), 99% (active); in assay [1] (at 50.0 µM), 91% (active); in assay [2] (setting [7]) it was 99% (active); in assay [2] (setting [8]), 100% (active); in assay [2] (at 50.0 µM), 94.2% (active). Further, the growth inhibition is 96% (active) in assay [3] (setting [7]); 99% (active) in assay [3] (setting [8]); 90.7% (active) in assay [3] (at 50.0 µM); 48% in assay [4] (setting [7]); 99% (active) in assay [4] (setting [8]); 92.4% (active) in assay [4] (at 50.0 µM). The growth inhibition in assay [5] (setting [7]) was 98% (active); in assay [5] (setting [8]), 99% (active); in assay [5] (at 50.0 µM) it was 91.5% (active); in assay [6] (setting [7]), 98% (active); in assay [6] (setting [8]), 99% (active); in assay [6] (at 50.0 µM), 92.2% (active).
As for `COc1cc(C=O)c(C=O)cc1OC`, the growth inhibition in assay [1] (setting [7]) is 8%; in assay [1] (setting [8]), 74% (active); in assay [1] (at 50.0 µM), 69.9%; in assay [2] (setting [7]) it was 6%; in assay [2] (setting [8]) it was 40%; in assay [2] (at 50.0 µM), 50.2%. Further, the growth inhibition in assay [3] (setting [7]) is 3%; in assay [3] (setting [8]), 79% (active); in assay [3] (at 50.0 µM), 52.5%; in assay [4] (setting [7]), 9%; in assay [4] (setting [8]), 84% (active); in assay [4] (at 50.0 µM) it was 89.2% (active). Further, the growth inhibition in assay [5] (setting [7]) was 5%; in assay [5] (setting [8]) it was 87% (active); in assay [5] (at 50.0 µM) it was 73.5% (active); in assay [6] (setting [7]), 16%; in assay [6] (setting [8]), 87% (active); in assay [6] (at 50.0 µM), 74.5% (active).
As for `NC(=O)NOCC1NC(=O)NC1=O` (stereo not given), the growth inhibition in assay [1] (setting [7]) was -24%; in assay [1] (setting [8]) it was -4%; in assay [1] (at 50.0 µM) it was -4.95%; in assay [2] (setting [7]), -10%; in assay [2] (setting [8]), -13%; in assay [2] (at 50.0 µM), -13.1%. Moreover, the growth inhibition in assay [3] (setting [7]) is -16%; in assay [3] (setting [8]), -10%; in assay [3] (at 50.0 µM), -21.4%; in assay [4] (setting [7]) it was 8%; in assay [4] (setting [8]) it was -2%; in assay [4] (at 50.0 µM), -11.1%. In addition, the growth inhibition was -3% in assay [5] (setting [7]); -3% in assay [5] (setting [8]); -21.8% in assay [5] (at 50.0 µM); 1% in assay [6] (setting [7]); 8% in assay [6] (setting [8]); -16.3% in assay [6] (at 50.0 µM).
As for `O=C1OC(OCC#CCOC2OC(=O)C(Cl)=C2Cl)C(Cl)=C1Cl` (stereo not given), the growth inhibition in assay [1] (setting [7]) is 37%; in assay [1] (setting [8]) it was 99% (active); in assay [1] (at 50.0 µM), 99.4% (active); in assay [2] (setting [7]), 28%; in assay [2] (setting [8]) it was 99% (active); in assay [2] (at 50.0 µM), 99.7% (active). Also, the growth inhibition in assay [3] (setting [7]) is 46%; in assay [3] (setting [8]), 100% (active); in assay [3] (at 50.0 µM), 99.3% (active); in assay [4] (setting [7]), 28%; in assay [4] (setting [8]), 99% (active); in assay [4] (at 50.0 µM) it was 97.8% (active). The growth inhibition in assay [5] (setting [7]) is 26%; in assay [5] (setting [8]), 99% (active); in assay [5] (at 50.0 µM) it was 98.3% (active); in assay [6] (setting [7]) it was 46%; in assay [6] (setting [8]) it was 99% (active); in assay [6] (at 50.0 µM), 99.5% (active).
Regarding `O=C(O)/C=C/C(=O)Nc1cccc2c1C(=O)c1ccccc1-2`, the growth inhibition in assay [1] (setting [7]) is 18%; in assay [1] (setting [8]), 89% (active); in assay [1] (at 50.0 µM), 92.3% (active); in assay [2] (setting [7]), -18%; in assay [2] (setting [8]), 93% (active); in assay [2] (at 50.0 µM), 97.9% (active). Further, the growth inhibition in assay [3] (setting [7]) is 35%; in assay [3] (setting [8]), 95% (active); in assay [3] (at 50.0 µM), 97.3% (active); in assay [4] (setting [7]), 8%; in assay [4] (setting [8]), 96% (active); in assay [4] (at 50.0 µM), 89.7% (active). The growth inhibition in assay [5] (setting [7]) was 17%; in assay [5] (setting [8]) it was 93% (active); in assay [5] (at 50.0 µM) it was 95.9% (active); in assay [6] (setting [7]), 34%; in assay [6] (setting [8]), 97% (active); in assay [6] (at 50.0 µM), 96.1% (active).
Consider `Oc1cc(Br)cc2cc(Cl)cnc12`, for which the growth inhibition is 99% (active) in assay [1] (setting [7]); 89% (active) in assay [1] (setting [8]); 84.5% (active) in assay [1] (at 50.0 µM); 97% (active) in assay [2] (setting [7]); 87% (active) in assay [2] (setting [8]); 84.5% (active) in assay [2] (at 50.0 µM). In addition, the growth inhibition in assay [3] (setting [7]) was 98% (active); in assay [3] (setting [8]), 93% (active); in assay [3] (at 50.0 µM) it was 79.8% (active); in assay [4] (setting [7]), 98% (active); in assay [4] (setting [8]) it was 88% (active); in assay [4] (at 50.0 µM) it was 80% (active). For the same compound, the growth inhibition in assay [5] (setting [7]) is 98% (active); in assay [5] (setting [8]) it was 86% (active); in assay [5] (at 50.0 µM), 83.1% (active); in assay [6] (setting [7]) it was 98% (active); in assay [6] (setting [8]), 81% (active); in assay [6] (at 50.0 µM), 75.5% (active).
Regarding `CC(=O)Oc1ccc(/C=C2\N=C(c3ccccc3)OC2=O)c(OC(C)=O)c1`, the growth inhibition was 4% in assay [1] (setting [7]); 75% (active) in assay [1] (setting [8]); 15.3% in assay [1] (at 50.0 µM); 1% in assay [2] (setting [7]); 55% in assay [2] (setting [8]); 4.25% in assay [2] (at 50.0 µM). For the same compound, the growth inhibition in assay [3] (setting [7]) was -4%; in assay [3] (setting [8]) it was 36%; in assay [3] (at 50.0 µM) it was 10.8%; in assay [4] (setting [7]) it was 2%; in assay [4] (setting [8]) it was 37%; in assay [4] (at 50.0 µM), 25.8%. Besides, the growth inhibition is -2% in assay [5] (setting [7]); 79% (active) in assay [5] (setting [8]); 9.55% in assay [5] (at 50.0 µM); 0% in assay [6] (setting [7]); 77% (active) in assay [6] (setting [8]); 1.05% in assay [6] (at 50.0 µM).
